Experimental data as given in the supplement of paper PMC12632987.

T1: USP38, Q8NB14
T1 chain: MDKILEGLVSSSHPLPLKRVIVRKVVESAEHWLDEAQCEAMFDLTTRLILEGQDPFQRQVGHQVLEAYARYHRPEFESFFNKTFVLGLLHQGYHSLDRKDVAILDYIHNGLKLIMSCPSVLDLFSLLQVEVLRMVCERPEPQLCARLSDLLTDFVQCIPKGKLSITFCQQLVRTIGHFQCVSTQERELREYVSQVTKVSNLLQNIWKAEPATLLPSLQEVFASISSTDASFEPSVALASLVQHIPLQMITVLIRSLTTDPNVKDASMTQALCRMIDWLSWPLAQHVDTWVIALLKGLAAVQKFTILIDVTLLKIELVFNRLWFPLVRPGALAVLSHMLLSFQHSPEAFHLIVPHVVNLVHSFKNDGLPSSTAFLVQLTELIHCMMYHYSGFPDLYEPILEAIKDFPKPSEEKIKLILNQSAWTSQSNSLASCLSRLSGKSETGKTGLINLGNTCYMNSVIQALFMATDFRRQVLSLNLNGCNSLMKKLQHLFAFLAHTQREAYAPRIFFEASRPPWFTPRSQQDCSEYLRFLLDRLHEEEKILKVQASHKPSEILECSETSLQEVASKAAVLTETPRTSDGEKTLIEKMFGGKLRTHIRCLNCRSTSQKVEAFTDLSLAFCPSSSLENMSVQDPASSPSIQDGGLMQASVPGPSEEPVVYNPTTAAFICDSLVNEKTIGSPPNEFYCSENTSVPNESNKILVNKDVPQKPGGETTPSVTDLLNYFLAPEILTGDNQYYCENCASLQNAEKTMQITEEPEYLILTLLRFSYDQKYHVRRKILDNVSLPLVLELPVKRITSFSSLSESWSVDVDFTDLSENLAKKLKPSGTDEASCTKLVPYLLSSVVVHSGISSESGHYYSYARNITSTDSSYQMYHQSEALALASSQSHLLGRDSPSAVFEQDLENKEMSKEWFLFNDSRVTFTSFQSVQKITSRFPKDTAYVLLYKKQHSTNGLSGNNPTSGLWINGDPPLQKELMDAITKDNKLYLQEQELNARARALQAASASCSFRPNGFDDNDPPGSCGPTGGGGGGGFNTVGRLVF

B1: usp_38_diff_out_20_123_455 (protein)
chain: SEELRERAERLLKRSKQLVENAKQILKFVKAGVLSEETVEEHIKFLEDLIKYFEEELERLKKEDPSLKELLEEVEAAIKEAKEVLKEIKEAAEKRKKEEE
B2: usp_38_diff_out_20_123_448 (protein)
chain: SEALRARAEELLRRAEQLLENAKQILKFVKAGVLSEETVESHIKMIESQIEYIRREIERLRAEDPSLAPLLEEVERVVREVEEVLEEIKKAVEERKKEKA
B3: usp_38_diff_out_1_162_40 (protein)
chain: ELEEVLREAREAIERARELLERAKEALEEGRLEEAERLLDEAADELGRAARLLREARRLLRELPPEEREKYREELEKLERELRELIDEYTELAREVFLRR
B4: usp_38_diff_out_1_9_444 (protein)
chain: DVRREIAEALLEALERGLEELERLRARAEAALAAGDLARAEALLRRLVRNARGLEAAAEDLIEMAKEIGDEELARRAEEILERARRLREEAEARLAELAA
B5: usp_38_diff_out_1_153_28 (protein)
chain: SKLEELKKRVEEITKEAKELKKEAEKLIKSGKATLEKVEELADKLGKLSVELREIRSEAAEDEEYYKELKPLFKEAEKALNEAVDALEKAGRLVFEKMAE
B6: usp_38_diff_out_1_162_39 (protein)
chain: RLEELLEEARRAIEEARRLLEEAERAFKAGDLEEARRLLDRAADALGRAAQLLREARRLMRDLPPEEREKVREELDRLEEELDRLIDRYTELATRVFLAE
B7: usp_38_diff_out_1_153_29 (protein)
chain: SELEELKARVEKITKEAEALKKEAEKLIADGTATREKVDALADKLGALAVELREIKSKAAESGEYYKKLKPLFDKAEAALNEAVDALNRAATLVFEREAA
B8: usp_38_diff_out_20_123_454 (protein)
chain: SEELRKEAEELLRRAEQLLENAEQILKFVKAGVLSLEKVEEHIKFIEEHIKYLEEKLKELKKKDKSLKELLEKIEELIKKTKEVLKEIKEAVEKRKKEAA
B9: usp_38_diff_out_1_162_48 (protein)
chain: EVEELLKKAKEKLKEAKELIKKAKEALKAGDLETAKKYLDKAWDLLGELAKLLREARRKMRELSPEERKKVRKELKKLEEEADKLIDELTKLETEVFLKE
B10: usp_38_diff_out_1_153_30 (protein)
chain: SELEELEKEIKKITEEAKKLKKEAEELIKSGKATREKVDKLADELGKLAVRLREIRSKAAESGDYYKKLKPLFKEAEKALNEAVDALEKAGRLVFEKEAE
B11: usp_38_diff_out_1_162_41 (protein)
chain: DIEKVLEQAQKALEEAEKLLKEAEKALKEGDLEEAEKYIRKAWDKLGQLAQLLREARRLLRELSPEERKKYREQLDKLEAKADELIDRLVKLEKEVFLKK
B12: usp_38_diff_out_1_153_36 (protein)
chain: SELDELKARLDAITAEANALKAEINAAIEAGTMTREQVDAAWDRLGALAKELAEIRAKAAEKPELYPQLKPAIDAATAALNAAIDALNEAARLVFLREAE
B13: usp_38_diff_out_1_153_32 (protein)
chain: SELEELKKKVEEITKKAKELKKEAEKLIADGTATLEKVDALADELGALAVELREIRSKAAESGDYYKKLKPLFDEANAALNEAVDALNRAGTLVFEREAE
B14: usp_38_diff_out_1_162_37 (protein)
chain: RAEELLERLREHTERLRRLVEEAKRRLDTLSAEELRAMADELADAIAETDELIREARRLMVDLDPERREEARRAIEEARRAADEAVEVYEQLVLRSIELE
B15: usp_38_diff_out_1_153_33 (protein)
chain: SKLEELKARVEALTAEAKALEKEAKALIESGKATREKVDALADRLGALAVELRELRSEAAESGEYYKELKPLFDEANAALDAAVDALEKLGRLVFEKEAE
B16: usp_38_diff_out_1_9_443 (protein)
chain: SVDDVIIEALEKALEDGLKELKELEKKAEKALKAGDKAQAEALLKRLIRNAEGLIAAAKDAIKLAKKAGLEERAKRLEEMLKEAEKLLEEAKKKLKELKA
B17: usp_38_diff_out_1_153_34 (protein)
chain: SRLEELRKRVEEITKRAKELKKRAEELIESGEATLEKVDELADELGRLAVELREVRSEAAEDGDYYRELKPLFDEAEKALNEAVDALNEAGRLVFLKEAE
B18: usp_38_diff_out_1_162_44 (protein)
chain: AVEETLAQLEEALERAERLIEEAERALEEGDLERARELLDEAADTLGRAAQLLREARRLSRELSPEERARVRERLRELNERLDELIDRLTELEREVFLRE
B19: usp_38_diff_out_1_162_45 (protein)
chain: KVEEVLEEAERLLEEAEKLIEAAEKALAAGDLETARKYLDEAWDKLGELAKLLREARRLRRELSPERQEEVRKRLRELEERADELIDRLTELETEVFLRE
B20: usp_38_diff_out_20_123_451 (protein)
chain: SEELRKEAEELLKRAKQLLENAKQILKFVKAGVLSEETIEAHIKMIESQIKYIEEKIKELREKDPSLKPLLEEVEKVVKEVKETLKEIKEAAEKRRKEKA
B21: usp_38_diff_out_1_162_46 (protein)
chain: EVEKLLEEAEKLLEEAKELIEKAKEAFKEGKLEEAEKYLDEAADKLGQLAKLLREARRLRRELSPERQEEVRKRLRELEERANELIDEYTELETEVFLAK
B22: usp_38_diff_out_1_162_43 (protein)
chain: DVEKVLEQAKELLEKAEKKIKEAEKALKEGKLEEAEKYLDEAWELLGQLAKLLREARRLRRELDPERQAEVTKKLKELNEKANKLIDKLTKLEEEVFLKK
B23: usp_38_diff_out_20_123_446 (protein)
chain: MEEARERAERLLERARQLLENAKQILKFVKAGVLSKETIESNIKFIESQIEYLERERERLREEHPELEELLEEIDRVLEETREVLKEIKAAAAAREAAEA
B24: usp_38_diff_out_20_123_450 (protein)
chain: SEELREEAEELLRRAEQLLENSEQILKFVKAGVLSEETIKSHIEMIESQIKYIEEKIERLRKEDPSLEPLLEEVEKIREEVKKTLEEIKKAAEERKKEEA
B25: usp_38_diff_out_20_123_447 (protein)
chain: SEELRARAERLLRQAEQLLENAEQILKFVKAGVLSKETQKAHIEFIESQIETIRREIERLRAEDPSLAELLARIEEVLRKVEETLEEIKKAVEKREKEEA
B26: usp_38_diff_out_20_123_449 (protein)
chain: SEELRERAERLLRDAERLLENAKQILKFVEAGVLSEETVEAHIEMIEAHIEYIEREIERLRREDPSLAPLLERVERVLEEVKEVLEKIKEAAEKRKEEEK
B27: usp_38_diff_out_1_162_42 (protein)
chain: KLEELLEQAKRALAEAEELLERAEEALAAGRLEEARRYLDRAWDALGRLAQLLREARRLLRELSPEEREKARKQLKELEARADELIDRLVELEREVFLRE
B28: usp_38_diff_out_1_153_31 (protein)
chain: SELEELRERIERLTREARELEREARELIESGEATREKVDELADRLGRLAVELRELRSKAAESGEYYKELKPLFEEAEEALNRAVDALNEAGRLVFEREAE
B29: usp_38_diff_out_20_123_452 (protein)
chain: AAALRAEAEALLARAQQLLENAEQVLKFVKAGVLSEETVEEHIEMFEAHIEYLEAERARLAAEAPELAPLLAQIDEAIAKAKEVLEKIKEELEKRREEEE
B30: usp_38_diff_out_1_153_35 (protein)
chain: SELDKLKAELADITAKANALKKEIEAAIKAGTMTREKVDAAWDELGALAKRLAEIRSKAAENPELYPKLKADIDAANAALDAAIDALNEAATKVFLKEAE
B31: usp_38_diff_out_1_162_38 (protein)
chain: ELEELLKEAEEAIERARELLERAEEAFAAGDLETAERLLREAADELGRAAQLLREARRLLRELPPEEREKYRERLEELERELDELIDRYTALATEVFLAR
B32: usp_38_diff_out_20_123_456 (protein)
chain: MEKAKEEAEKLLRRAKQLVENAEQVLKFVKAGVLSEEKAEEYIKSFEEHIKYIEKEVKKLKKEYPELKELLEEVEKEIKKAKKVLKELKEAVEKRKKEEE

Biological target: T1, USP38, Q8NB14
Experiment: median log2 fold change of GCK-ALFA target abundance (FLAG IP / Myc IP barcode read proportion) (log2 ratio); each designed protein is fused to an ALFA-tag nanobody in HEK293 cells to bring the named protein to FLAG-tagged glucokinase (GCK); Myc marks an untargeted standard; higher = target protein stabilised (more abundant)
Conditions: target protein: 3xFLAG-MCP-GCK-ALFA reporter; HEK293 landing pad (RPLP)
Method in brief: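 Sequencing of reverse-transcribed, amplified circular RNA barcodes from anti-FLAG and anti-Myc immunoprecipitates provided the readout for an ALFA-nanobody-fused binder library recombined into HEK293 landing-pad cells. Those cells were induced with 2 μg mL^−1 doxycycline, transfected with a plasmid expressing a FLAG-tagged target and a Myc-tagged standard, and lysed after 48 h. Target abundance is the per-binder median log2 ratio of FLAG to Myc barcode read proportions. Only barcodes at a proportion of ≥10^−7 in both replicates and binders with ≥3 barcodes per replicate were kept, with a 10^−6 pseudocount added before the two replicates were pooled.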

| Binder | median log2 fold change |
| --- | --- |
| B1 | 0.12 |
| B2 | 0.273 |
| B3 | -0.209 |
| B4 | -0.00975 |
| B5 | -0.31 |
| B6 | 0.185 |
| B7 | -0.161 |
| B8 | 0.308 |
| B9 | -0.368 |
| B10 | -0.0674 |
| B11 | -0.214 |
| B12 | 0.22 |
| B13 | -0.165 |
| B14 | 0.216 |
| B15 | 0.179 |
| B16 | 0.0775 |

| Binder | median log2 fold change |
| --- | --- |
| B17 | 0.122 |
| B18 | 0.133 |
| B19 | -0.331 |
| B20 | 0.227 |
| B21 | -1.08 |
| B22 | -1.34 |
| B23 | 0.247 |
| B24 | 0.529 |
| B25 | 0.258 |
| B26 | 0.117 |
| B27 | -0.0981 |
| B28 | 0.15 |
| B29 | 0.438 |
| B30 | 0.136 |
| B31 | 0.219 |
| B32 | 0.134 |
